This note sets out measurements from publication PMC5540273 (PLoS ONE, 2017).

Read-outs that look alike come from different tables or passages of the source.

Settings in all cases: n = 1
For assay [1], the system named is PIM1.
In assay [2] the test system is PIM2.
The test system of assay [3] is PIM3.
For assay [4], the system named is PIP5K1A.
In assay [5] the test system is PIP5K1C.
Assay [6] deals with PIP5K2B.
Assay [7] deals with T1, PIP5K2C.
T1 construct: gene PIP4K2C

The subject of assay [8] is T2, PKAC-alpha.
T2 construct: gene PRKACA

Assay [9] concerns T3, PKAC-beta.
T3 construct: gene PRKACB

In assay [10] the test system is PKMYT1.
Assay [11] relates to PKN1.
Assay [12] has as its system PKN2.
The test system of assay [13] is PLK1.
Assay [14] deals with PLK2.
For assay [15], the system named is PLK3.
Assay [16] has as its system PLK4.
Assay [17] deals with PRKCD.
The subject of assay [18] is PRKCE.
For assay [19], the system named is PRKCH.
Assay [20] has as its system PRKCI.
Setting [21] is: concentration: 1 μM, replicates: in singlicate.
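Note: KINOMEscan kinase panel screen.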

For `Cc1ccc(NC(=O)Nc2cccc(C(F)(F)F)c2)cc1` [GSK955403], the “%Inh” value is given as 5% in assay [1] (1 µM); 15% in assay [2] (1 µM); 21% in assay [3] (1 µM); 0% in assay [4] (1 µM); 0% in assay [5] (1 µM); 0% in assay [6] (1 µM). In addition, the “%Inh” value in assay [7] (1 µM) is 0%; in [8] (1 µM), 14%; in assay [9] (1 µM) it was 14%; in assay [10] (1 µM) it was 0%; in assay [11] (1 µM), 16%; in assay [12] (1 µM) it was 0%. The “%Inh” value in assay [13] (1 µM) was 0%; in assay [14] (1 µM), 0%; in assay [15] (1 µM) it was 0%; in assay [16] (1 µM) it was 9%; in [17] (1 µM), 8%; in assay [18] (1 µM), 0%. Also, the “%Inh” value turned out to be 0% in [19] (1 µM) and 11% in assay [20] (1 µM).
On to `O=C(Nc1n[nH]c2nc(-c3nccs3)c(Br)cc12)C1CC1` [SB-742251], for which the “%Inh” value in [1] (setting [21]) was found to be 0%; in [2] (setting [21]), 0%; in assay [3] (setting [21]), 0%; in assay [4] (setting [21]), 7%; in [5] (setting [21]), 67%; in assay [6] (setting [21]) it was 23%. For the same molecule, the “%Inh” value in [7] (setting [21]) was found to be 27%; in assay [8] (setting [21]) it was 0%; in assay [9] (setting [21]), 0%; in [10] (setting [21]), 3%; in assay [11] (setting [21]) it was 6%; in assay [12] (setting [21]), 0%. In addition, the “%Inh” value in assay [13] (setting [21]) was found to be 0%; in assay [14] (setting [21]), 0%; in [15] (setting [21]), 0%; in assay [16] (setting [21]) it was 0%; in assay [17] (setting [21]), 0%; in [18] (setting [21]), 11%. The “%Inh” value is on record as 0% in assay [19] (setting [21]) and 5% in [20] (setting [21]).
For `COc1cccc(NC(=O)NC2CCN(c3ccnc(Nc4ccc(F)cc4)n3)C2)c1` (centres unmarked) [GSK1379721], the “%Inh” value in assay [1] (setting [21]) came to 9%; in [2] (setting [21]), 0%; in [3] (setting [21]), 0%; in [4] (setting [21]), 38%; in [5] (setting [21]), 59%; in assay [6] (setting [21]) it was 0%. Further, the “%Inh” value stood at 0% in [7] (setting [21]); 0% in assay [8] (setting [21]); 0% in [9] (setting [21]); 0% in assay [10] (setting [21]); 8% in assay [11] (setting [21]); 0% in [12] (setting [21]). Also, the “%Inh” value in assay [13] (setting [21]) amounted to 7%; in assay [14] (setting [21]), 0%; in assay [15] (setting [21]) it was 7%; in assay [16] (setting [21]), 3%; in assay [17] (setting [21]), 0%; in assay [18] (setting [21]), 14%. Further, the “%Inh” value in assay [19] (setting [21]) was 0%; in assay [20] (setting [21]), 4%.
Turning to `Fc1cc(Cl)ccc1Nc1ccnc2cc(I)ccc12` [GW551191], the “%Inh” value in assay [1] (setting [21]) came to 22%; in assay [2] (setting [21]) it was 0%; in assay [3] (setting [21]), 6%; in [4] (setting [21]), 0%; in assay [5] (setting [21]), 30%; in assay [6] (setting [21]) it was 0%. In addition, the “%Inh” value in assay [7] (setting [21]) is listed as 10%; in assay [8] (setting [21]), 0%; in assay [9] (setting [21]), 0%; in assay [10] (setting [21]) it was 1%; in assay [11] (setting [21]) it was 17%; in assay [12] (setting [21]), 0%. The “%Inh” value was determined as 0% in [13] (setting [21]); 0% in [14] (setting [21]); 0% in assay [15] (setting [21]); 1% in [16] (setting [21]); 0% in [17] (setting [21]); 10% in assay [18] (setting [21]). Further, the “%Inh” value in [19] (setting [21]) is given as 2%; in [20] (setting [21]) it was 16%.
In the case of `Fc1cccc(COc2nnc(-c3ccc4c(c3)CCO4)o2)c1`, the “%Inh” value in assay [1] (setting [21]) is reported as 11%; in [2] (setting [21]) it was 8%; in [3] (setting [21]), 0%; in [4] (setting [21]), 31%; in assay [5] (setting [21]), 6%; in assay [6] (setting [21]) it was 29%. The “%Inh” value turned out to be 10% in [7] (setting [21]); 0% in assay [8] (setting [21]); 0% in [9] (setting [21]); 11% in [10] (setting [21]); 0% in assay [11] (setting [21]); 0% in [12] (setting [21]). In addition, the “%Inh” value is 0% in assay [13] (setting [21]); 9% in [14] (setting [21]); 11% in assay [15] (setting [21]); 12% in assay [16] (setting [21]); 12% in assay [17] (setting [21]); 0% in [18] (setting [21]). Besides, the “%Inh” value in assay [19] (setting [21]) and in assay [20] (setting [21]) was 0% throughout.
In the case of `NC(=O)c1nnc2ccccc2c1N`, the “%Inh” value in assay [1] (setting [21]) is reported as 1%; in [2] (setting [21]), 0%; in assay [3] (setting [21]) it was 0%; in [4] (setting [21]), 0%; in assay [5] (setting [21]), 38%; in assay [6] (setting [21]) it was 0%. For the same molecule, the “%Inh” value in assay [7] (setting [21]) is reported as 13%; in assay [8] (setting [21]), 13%; in assay [9] (setting [21]), 16%; in assay [10] (setting [21]) it was 15%; in assay [11] (setting [21]), 1%; in [12] (setting [21]), 38%. In addition, the “%Inh” value stood at 28% in [13] (setting [21]); 8% in [14] (setting [21]); 10% in assay [15] (setting [21]); 19% in assay [16] (setting [21]); 0% in assay [17] (setting [21]); 15% in [18] (setting [21]). In addition, the “%Inh” value in [19] (setting [21]) is given as 0%; in [20] (setting [21]), 28%.
As to `Cc1cccc(-c2nc(C)cc(Nc3ccncc3)n2)n1` [GSK257997], the “%Inh” value was 19% in [1] (setting [21]); 0% in assay [2] (setting [21]); 37% in assay [3] (setting [21]); 0% in assay [4] (setting [21]); 39% in [5] (setting [21]); 7% in assay [6] (setting [21]). In addition, the “%Inh” value in assay [7] (setting [21]) came out at 0%; in [8] (setting [21]), 3%; in [9] (setting [21]), 17%; in assay [10] (setting [21]), 12%; in assay [11] (setting [21]), 0%; in assay [12] (setting [21]) it was 0%. The “%Inh” value in assay [13] (setting [21]) stood at 5%; in assay [14] (setting [21]), 0%; in assay [15] (setting [21]), 0%; in assay [16] (setting [21]), 1%; in [17] (setting [21]), 15%; in [18] (setting [21]) it was 0%. In addition, the figures for the “%Inh” value in assay [19] (setting [21]) and in [20] (setting [21]) were 5% and 12%, respectively.
